Test results taken from paper PMC5540273 (PLoS ONE, 2017).

What follows are molecules tested on VRK2. Conditions: concentration: 1 μM, replicates: in singlicate; n = 1.
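Also: KINOMEscan kinase panel screen.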

| SMILES | %Inh [%] |
| --- | --- |
| CC(C)(C)OC(=O)NC1CCCN(c2cc(-c3ccc4c(N)n[nH]c4c3)nc(N)n2)C1 (centres unmarked) [GSK2286096] | 0 |
| Fc1cccc(COc2ccc(Nc3ncnc4sc(-c5ccc[nH]5)cc34)cc2Cl)c1 [GW707818] | 26 |
| COc1cc2c(Nc3cccc(NC(=O)c4ccccc4)c3)ncnc2cc1OCCCN1CCOCC1 [GSK223810] | 10 |
| O=C(c1ccc(-c2cc(-c3c[nH]nc3-c3ccccn3)ccn2)cc1)N1CCCC1 [GW792479] | 0 |
| Cc1ccc(C)c(NC(=O)NCCNc2ccnc(Nc3ccc(F)cc3)n2)c1 [GSK1379878] | 0 |
| CC(=O)Nc1n[nH]c2ncc(-c3ccccc3)cc12 [SB-548492] | 0 |
| Cl.Cn1ccc(-c2cccc(Nc3ccnc4cc(-c5nccs5)ccc34)c2)n1 [GW525701] | 7 |
| O=C(CCO)NCCn1ccc2ncnc(Nc3ccc(Oc4cccc(C(F)(F)F)c4)c(Cl)c3)c21 | 0 |
| O=C(Nc1n[nH]c2nc(-c3ccco3)c(Br)cc12)c1ccc(CN2CCCC2)cc1.O=C(O)[C@H](O)[C@@H](O)C(=O)O [SB-742352] | 0 |
| Oc1ccc2ncnc(Nc3ccc(OCc4ccccc4)cc3)c2c1 [GI262866] | 0 |
| NC(=O)c1sc(-n2cnc3ccccc32)cc1OCc1ccccc1F [GSK1024306] | 7 |
| Fc1cccc(COc2ccc(Nc3ncnc4nn5ccccc5c34)cc2Cl)c1 [GW689066] | 28 |
| O=c1cc(N2CCOCC2)nc2n(Cc3cccc(Cl)c3)ccn12 [GSK2296823] | 2 |
| O=C(Nc1ccccc1)Nc1ccc(Oc2ccc3nccn3n2)cc1 | 0 |
| Fc1cccc(COc2ccc(Nc3ncnc4cc[nH]c34)cc2Cl)c1 | 13 |
| C[C@@H]1CCN(C(=O)CO)C[C@@H]1N(C)c1ncnc2[nH]ccc12 | 0 |
| FC(F)(F)c1ccc(-c2nn3ncccc3c2-c2ccnc(Nc3cccc(C(F)(F)F)c3)n2)cc1 [GW828205] | 0 |
| CSc1nn2c(=O)cc(N3CCOCC3)nc2n1Cc1cccc(Cl)c1Cl [GSK2347225] | 0 |

| SMILES | %Inh [%] |
| --- | --- |
| Cl.c1ccc(Cn2ccc3cc(Nc4ncnc5ccccc45)ccc32)cc1 [GW275568] | 0 |
| CCCc1ccc(S(=O)(=O)NC2CCN(c3ccnc(Nc4ccc(OC)cc4)n3)C2)cc1 (centres unmarked) [GSK1379737] | 4 |
| CCn1c(-c2ccncc2)nc2cnccc21 [SB-735216] | 0 |
| Nc1nc(-c2ccc3c(N)n[nH]c3c2)cc(N2CCCCC2)n1 [GSK2228768] | 0 |
| COC(=O)c1cccc(NC(=O)NCCNc2ccnc(Nc3ccc(F)cc3)n2)c1 [GSK1379883] | 0 |
| CC(C)(C)c1ccc(-n2cnc3c(N)ncnc32)cc1 [SKF-97263] | 9 |
| Cc1cc(N2CCC(NS(=O)(=O)c3ccc(F)cc3)CC2)nc(Nc2cccc(C#N)c2)n1.O=C(O)C(F)(F)F [GSK1653537] | 0 |
| CCC(CC)(CC)n1cnc2c(N)ncnc21 [SKF-97620] | 0 |
| OCCOCCn1ccc2ncnc(Nc3ccc(Oc4cccc(Cl)c4)c(Cl)c3)c21 | 46 |
| COc1ccc(Nc2nccc(N3CCC(NC(=O)c4cccc(NC(C)=O)c4)C3)n2)cc1 (centres unmarked) [GSK1379732] | 41 |
| Cc1ccc(O)cc1Nc1cc(C(F)(F)F)nc2ccc(-c3ccncc3)cc12 [GW630823] | 0 |
| Cn1ccc2ncnc(Nc3ccc(Oc4cccc(Cl)c4)c(Cl)c3)c21 | 0 |
| Clc1cc(Nc2ncnc3cc[nH]c23)ccc1OCc1ccccn1 | 9 |
| O=C(NCCCN1CCCC1=O)c1cnc(NCc2cc(Cl)ccc2Cl)nc1NC1CCNCC1 | 70 |
| COc1ccc(Nc2nccc(N3CCC(NC(=O)Nc4ccc5c(c4)OCO5)C3)n2)cc1 (centres unmarked) [GSK1379745] | 0 |
| Fc1ccc(Nc2nccc(-c3c(-c4ccc(Cl)cc4)nn4ncccc34)n2)cc1F [GW829058] | 34 |
| C[C@H]1CC[C@@H](C(=O)Nc2ccccc2)CN1c1cc(-c2ccc3c(N)n[nH]c3c2)nc(N)n1 [GSK2283293] | 19 |
